Calls of active or inactive are those of the source. Rule as the data show it: active = inhibition above about 44%; inactive = the rest.

The target in the assay is Steroidogenic factor 1 (Homo sapiens) (UniProt Q13285). As to the kind of experiment: inverse agonism at SF1 nuclear receptor – cell-based, luminescence, high throughput, counter-screen for LRH-1 inverse agonist project (AID 651614).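 Also: cells cotransfected with StAR promoter reporter and SF1 expression vector; 0% = vehicle on cells with receptor and 100% = vehicle on cells lacking receptor.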 As to conditions: cell-based SF1 luciferase reporter, at 3.6 µM, stronger effect = higher value.
Chain of Steroidogenic factor 1 (Homo sapiens) (Q13285 whole entry, looked up): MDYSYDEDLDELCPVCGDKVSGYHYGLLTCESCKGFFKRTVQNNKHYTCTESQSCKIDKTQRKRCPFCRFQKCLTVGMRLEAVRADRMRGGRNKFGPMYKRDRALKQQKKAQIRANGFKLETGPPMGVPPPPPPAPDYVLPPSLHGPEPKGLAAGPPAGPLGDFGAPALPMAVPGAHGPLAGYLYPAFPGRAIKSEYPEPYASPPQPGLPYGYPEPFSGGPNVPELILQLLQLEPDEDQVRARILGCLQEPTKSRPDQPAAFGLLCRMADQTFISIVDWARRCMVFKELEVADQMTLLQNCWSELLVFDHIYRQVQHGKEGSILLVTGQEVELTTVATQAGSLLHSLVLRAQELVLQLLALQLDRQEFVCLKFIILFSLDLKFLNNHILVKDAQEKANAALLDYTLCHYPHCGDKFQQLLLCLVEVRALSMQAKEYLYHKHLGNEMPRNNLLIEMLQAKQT
The term inhibition denotes the share of the control response that was lost under treatment. In the case of `CC(=O)O[C@H]1C[C@@H]2OC3C=C(C)CCC3(C)[C@@]1(C)[C@@]21CO1` (stereo partly specified), the inhibition was 96.8% (active).

`C[C@@H]1C[C@@H]([C@H](O)CC2CC(=O)NC(=O)C2)C(=O)[C@@H](C)C1`: the inhibition was 97.9% (active). Turning to `CC(=O)OC1CC(OC2C(O)CC(OC3C(O)CC(OC4CCC5(C)C(CCC6C5CCC5(C)C(C7=CC(=O)OC7)CCC65O)C4)OC3C)OC2C)OC(C)C1OC1OC(CO)C(O)C(O)C1O` (stereo unspecified), the inhibition was 96.6% (active). Turning to `COC1=C(C)C(=O)C2=C(C1=O)C(CO)N1C(C#N)C3CC4C(C1C2N1CCOC41)N3C` (stereo unspecified), the inhibition is 96.2% (active).

For the compound `C[C@@H]1O[C@@H](O[C@@H]2C=C3CC[C@@H]4C(CC[C@]5(C)[C@@H](c6ccc(=O)oc6)CC[C@]45O)[C@@]3(C)CC2)[C@H](O)[C@H](O)[C@H]1O` (stereo partly specified), the inhibition was 98.8% (active).

With `COC1C(O)C(C)OC(OC2CCC3(C)C(CCC4C3C(O)CC3(C)C(C5=CC(=O)OC5)CCC43O)C2)C1O` (stereo unspecified), the inhibition was 98.8% (active).

Values taken from PubChem BioAssay.
